Rows were chosen to be rich in hits. Some 2.9% of all compounds tested hit in one or more screens of this group.
EPAC1 ag val = validation of human EPAC1 agonists; AID 1645883; Potency, µM, without a hit: max response, positive = active, actives largely listed as activators; O95398; EPAC1 Rap1b BODIPY-GDP exchange, fluorescence; 16,000 tested, 1% active; also: nearly all actives have a fitted effect of over 70% in size
EPAC2 antag = human EPAC2 antagonism, validation; Q8WZA2; EPAC2 Rap1B BODIPY-GDP exchange, fluorescence; Potency, µM (doses to about 112 µM), without a hit: top-dose activity, negative = inhibition, hits mostly inhibitors; 16,000 tested, 1.7% active; AID 1645886;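 also: 100% = activation by cAMP agonist control; nearly all actives have a fitted effect of over 40% in size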
Target sequence (Q8WZA2 whole entry, looked up): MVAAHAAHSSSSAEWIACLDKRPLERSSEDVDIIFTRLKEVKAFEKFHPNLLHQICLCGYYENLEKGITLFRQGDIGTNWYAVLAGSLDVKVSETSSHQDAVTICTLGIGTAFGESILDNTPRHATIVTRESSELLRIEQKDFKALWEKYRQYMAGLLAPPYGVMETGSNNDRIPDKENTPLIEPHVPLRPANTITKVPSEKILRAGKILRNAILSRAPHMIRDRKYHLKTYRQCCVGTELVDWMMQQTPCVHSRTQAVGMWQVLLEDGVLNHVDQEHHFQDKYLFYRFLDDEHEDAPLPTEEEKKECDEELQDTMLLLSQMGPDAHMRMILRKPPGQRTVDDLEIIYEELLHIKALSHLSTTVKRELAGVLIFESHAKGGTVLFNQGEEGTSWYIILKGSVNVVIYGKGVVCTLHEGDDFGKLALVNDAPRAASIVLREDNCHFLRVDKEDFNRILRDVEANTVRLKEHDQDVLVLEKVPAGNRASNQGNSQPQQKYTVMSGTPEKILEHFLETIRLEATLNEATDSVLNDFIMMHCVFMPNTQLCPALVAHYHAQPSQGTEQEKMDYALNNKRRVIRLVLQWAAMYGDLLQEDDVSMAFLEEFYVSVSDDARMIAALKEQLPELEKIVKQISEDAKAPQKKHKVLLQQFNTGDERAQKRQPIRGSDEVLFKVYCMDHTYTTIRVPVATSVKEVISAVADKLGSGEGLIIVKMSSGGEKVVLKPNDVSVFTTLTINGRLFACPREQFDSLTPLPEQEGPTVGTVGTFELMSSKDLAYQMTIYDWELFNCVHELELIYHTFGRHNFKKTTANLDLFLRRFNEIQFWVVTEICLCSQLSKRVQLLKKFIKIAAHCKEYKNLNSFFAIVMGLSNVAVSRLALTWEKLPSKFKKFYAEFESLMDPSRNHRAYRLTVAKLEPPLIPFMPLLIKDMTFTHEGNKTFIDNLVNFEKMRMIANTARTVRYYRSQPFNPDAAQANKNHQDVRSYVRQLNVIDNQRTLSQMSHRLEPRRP
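Normalized against a 6.5 mM cAMP agonist control, compounds were tested on 100 nM EPAC2 exchanging Rap1B-bound BODIPY-GDP (250 nM) for 50 uM GDP. Fluorescence drop (ex 480, em 540 nm) was tracked at room temperature over 30 min at 5-min intervals.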
Active calls of the source: *; ? = inconclusive; ! = not active in a repeat. Calls follow the shape of the dose curve; as a rule, active = well fitted curve in the direction sought with a large enough effect; inconclusive = small, poorly fitted or top-dose-only effect, or another doubt; inactive = no such curve, though single readings can be large; an effect the other way counts as inactive or inconclusive. Unless noted, % is scaled to controls: 0 for no effect and ±100 for the full control effect; potency is read from the fitted curve at half-maximal effect.

SMILES	EPAC1 ag val	EPAC2 antag
C#C[C@]1(O)CCC2C3CCC4=Cc5oncc5C[C@@]4(C)C3CC[C@@]21C (stereo partly specified)	18%	-9%
C=C1C(=C/C=C2\CCC[C@]3(C)[C@@H]([C@H](C)/C=C/[C@@H](O)C4CC4)CC[C@@H]23)C[C@@H](O)C[C@@H]1O	16%	-29%
O=c1c(-c2ccccc2)nc2cnc(N3CCOCC3)nc2n1-c1ccccc1	-31%	-17%
COC(=O)C1=C(C)NC(C)=C(C(=O)O[C@@H]2CCCN(Cc3ccccc3)C2)[C@@H]1c1cccc([N+](=O)[O-])c1	?	-25%
CC1(C)C(O)CC[C@]2(C)C1CC[C@@]1(C)C2C(=O)C=C2[C@@H]3C[C@@](C)(C(=O)O)CC[C@@]3(C)CCC21C (stereo partly specified)	-3%	7.1µM*
c1ccc2c(N3CCCCCC3)nc(CN3CCCCC3c3nccs3)nc2c1 (stereo unspecified)	1%	20µM*
c1ccc2oc(C3=NCCN3)cc2c1	-22%	-14%
Cc1ccnc2c(Cl)ccc(Cl)c12	-19%	12%
COc1cccc(-c2nc3cc(SC)ccc3cc2CN(C(=O)c2csc(C)n2)C2CC2)c1	-2%	16µM*
COc1ncc2ncc(=O)n(Cc3cccs3)c2n1	3%	-21%
CC(=O)Oc1ccc2c(c1C(C)C)CCC1C(C)(C)CCC[C@@]21C (stereo partly specified)	100µM*	-28%
COC(=O)[C@@H]1CCCN1Cc1ccc2c(c1)CN(Cc1coc3ccccc3c1=O)CCO2	3%	1%
CCCCCCCCCCC/C=C\C(C)(C)/C=C\CCCC(=O)O	-58%	35µM*!
O=C(c1ccncc1)N1CCC2(CCCN(Cc3ccncc3)C2)CC1	-25%	-25%
NC(Cc1c[nH]c2ccccc12)C(=O)O (stereo unspecified)	25%	-7%

Screening data (PubChem)
